IkB signaling: inhibitors of IkB signaling in ABC-DLBCL cells | ABC-DLBCL IkBa-CBG/CBR dual luciferase ratio, 4 h; response scale: scaled: untreated 0%, proteasome inhibitor 100% | Potency, µM (top dose mostly 57.1 µM) | 0.04% of 110,000 active | AID 445; active = well fitted curve in the direction sought with a large enough effect in the signal ratio, not every such curve was filed as active; inconclusive = small, poorly fitted or top-dose-only effect, or a change in a side signal; the % refers to the signal ratio;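 also: the direction sought is a rising ratio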
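In this assay, an IκBα–CBG68 fusion accumulates when IKK-driven degradation is blocked; native CBR normalizes for cell number. OCI-Ly3 cells were treated 4 h with compound and doxycycline, then green and red light read after Chroma-Glo addition.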
p53ts 39C kill: kills p53ts cells at the nonpermissive temperature. Potency, µM (series often up to 46.1 µM), hits mostly cytotoxic. H1299-p53A138V viability at 39C, ATP luminescence, 24 h. 1.5% of 130,000 active; also: nearly all actives have a fitted effect of over 55% in size
p53ts 32C tox: p53ts cell cytotoxicity, permissive temperature; AID 924; Potency, µM (doses to about 46.1 µM), most hits filed as cytotoxic; H1299-p53A138V at 32C, ATP luminescence viability, 24 h; 0.93% of 130,000 active; also: nearly all actives have a fitted effect of over 55% in size
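ATP-content luminescence (ATPlite) read-out after 24 h compound exposure at 32C in H1299-p53A138V cells (600/well). Tested up to 46 uM. Normalized to DMSO (0%) and 100 uM tamoxifen (100% killing); Hill-fit AC50.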
Peg3 imprint: genomic imprint erasure induction; mouse ES Peg3-LacZ reporter, beta-gal luminescence, 40 h; Potency, µM (doses to about 60.7 µM), usual class: activators; 0.02% of 110,000 active
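Imprint erasure is scored as LacZ activity from the silenced maternal Peg3 allele in feeder-free female ES cells cultured 40 h with LIF. Luminescence is normalized to in-plate negative controls and fitted to the Hill equation.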
HEK293 cAMP cs: counter-screen for TSHR agonists: cAMP increase in parental HEK293 | Potency, µM (highest dose often 57.1 µM), hits mostly activators | parental HEK293 CNG cAMP sensor, membrane potential fluorescence | 2.5% of 73,000 active; also: nearly all actives have a fitted effect of over 55% in size
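Parental HEK 293 cells stably expressing a modified CNG channel (no TSHR) report cAMP rise as membrane depolarization. Membrane potential dye with 100 uM RO 20-1724 was loaded for 60 min at room temperature, then compound added for 30 min; fluorescence read at 590 nm.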
TSHR agonist: agonists of human thyroid stimulating hormone receptor. P16473. HEK293-CNG-TSHR cells (CNG channel as cAMP sensor), membrane potential dye, cAMP. Potency, µM (highest dose often 57.1 µM), hits mostly activators. 0.48% of 73,000 active. AID 926; active = well fitted activation curve with a large enough effect in the main read-out, with a control signal flat, not every such curve was filed as active; inconclusive = small, poorly fitted or top-dose-only effect, or a change in a side signal; inactive = no such curve, though single readings can be large or run the other way; reference of the percent scale not stated here;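 also: the control signal comes from parental cells without the receptor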
Target sequence (P16473 whole entry, looked up): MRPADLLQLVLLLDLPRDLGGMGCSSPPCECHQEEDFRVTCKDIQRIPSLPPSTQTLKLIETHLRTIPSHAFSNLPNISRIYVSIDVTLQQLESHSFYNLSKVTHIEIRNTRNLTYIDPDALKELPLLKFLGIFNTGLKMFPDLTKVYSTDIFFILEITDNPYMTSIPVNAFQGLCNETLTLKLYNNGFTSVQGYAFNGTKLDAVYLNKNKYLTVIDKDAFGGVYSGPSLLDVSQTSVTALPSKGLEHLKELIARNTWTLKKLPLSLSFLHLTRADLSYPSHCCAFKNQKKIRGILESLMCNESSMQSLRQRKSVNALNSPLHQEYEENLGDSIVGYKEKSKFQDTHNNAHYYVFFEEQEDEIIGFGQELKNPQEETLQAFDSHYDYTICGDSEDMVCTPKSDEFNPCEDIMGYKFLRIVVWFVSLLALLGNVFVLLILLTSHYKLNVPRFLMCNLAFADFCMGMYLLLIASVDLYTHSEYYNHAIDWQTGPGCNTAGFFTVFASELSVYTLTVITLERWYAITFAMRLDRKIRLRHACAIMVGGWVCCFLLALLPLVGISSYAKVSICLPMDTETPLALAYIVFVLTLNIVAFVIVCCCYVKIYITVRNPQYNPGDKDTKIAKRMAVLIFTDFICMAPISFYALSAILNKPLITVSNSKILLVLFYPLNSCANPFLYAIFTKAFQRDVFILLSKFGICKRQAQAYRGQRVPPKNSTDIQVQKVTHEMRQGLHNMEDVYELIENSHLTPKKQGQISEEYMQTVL
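HEK 293 cells stably expressing TSHR and a modified CNG channel, with CNG-only parental cells as counterscreen, were preloaded 60 min at room temperature with membrane potential dye containing 100 uM RO 20-1724. Compound exposure was 30 min, and depolarization was read as fluorescence at 590 nm.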
A number is an active result; - = inactive; ? = inconclusive; . = no result given; ! = not confirmed by another sample; [ ] = dose if it differs, or a comment. In the library only some 3.1% were active in any assay of this set; here they are far more common. Unless noted, calls follow the shape of the dose curve; as a rule, active = well fitted curve in the direction sought with a large enough effect; inconclusive = small, poorly fitted or top-dose-only effect, or another doubt; inactive = no such curve, though single readings can be large; an effect the other way counts as inactive or inconclusive.

SMILES | IkB signaling | p53ts 39C kill | p53ts 32C tox | Peg3 imprint | HEK293 cAMP cs | TSHR agonist
N#C/C(=C/c1ccc(N2CCOCC2)o1)c1nc2ccccc2[nH]1 | . | ? | 16µM | . | . | .
CCCOc1c(OC)cccc1C1CC(=O)Nc2cc3c(cc21)OCCO3 (stereo not drawn) | ? | - | - | - | 15.8µM | ?
CCN(C(=O)c1ccc(C(C)(C)C)cc1)c1nnc(Cn2nnc3ccccc32)s1 | ? | - | - | - | 25.1µM | ?
Cc1ccc(Cl)cc1N1CCN(C(=O)c2ccc3c(c2)N(Cc2ccccc2F)C(=O)c2ccccc2S3(=O)=O)CC1 | - | - | - | -[10.9 µM] | . | .
Cc1ccc(-c2nnn(CC(=O)N(Cc3cccs3)C(C(=O)NC(C)(C)C)c3ccco3)n2)o1 (stereo not drawn) | - | - | - | - | 1µM | ?
O=C1Nc2c(c(=O)[nH]c(=O)n2-c2ccc(Cl)cc2)C1(NS(=O)(=O)c1ccccc1)C(F)(F)F (stereo not drawn) | - | - | - | -[10.9 µM] | . | .
CCc1nc(N2CCC(C)CC2)c2oc3ccccc3c2n1 | - | - | - | - | 16µM | ?
COc1ccc(NC(=O)C2CCCN(c3nnc(C)c4c(C)n(-c5ccccc5)nc34)C2)cc1Cl (stereo not drawn) | ? | 10µM | ? | -[10.9 µM] | . | .
CCOc1ccc(OCC)c(NC(=O)CSc2nc3ccccc3c(=O)n2C)c1 | - | - | - | . | ? | ?
CCCC(=O)N1c2nc(-c3ccco3)nn2C2(CCCCC2)[C@@H]2CCCC[C@@H]21 | - | - | - | -[10.9 µM] | . | .
COCCNC(=O)Cn1cc(S(=O)(=O)Cc2ccccc2Cl)c2ccccc21 | . | . | - | . | . | .
O=S(=O)(NCC(c1ccco1)S(=O)(=O)c1ccccc1)c1cc(F)ccc1F (stereo not drawn) | - | - | - | -[10.9 µM] | . | .
CCOC(=O)c1ccccc1NC(=O)CSc1nnc(COc2ccccc2)n1CC | ? | - | - | - | 16µM | ?
O=c1cc(-c2ccccc2)oc2c1ccc1ccccc12 | -[11.4 µM] | 32µM | - | - | 32µM | ?
O=C(Cn1cnc2c(cnn2-c2ccccc2)c1=O)OCc1ccccc1 | ? | - | - | - | ? | ?
Cn1c(/C(C#N)=C(\O)CN2CCN(Cc3ccccc3)CC2)nc2ccccc21 | - | - | - | - | 31.6µM | ?
CC[C@H](C(=O)c1cccs1)C(O)(C(F)(F)F)C(F)(F)F | -[11.4 µM] | -[9.22 µM] | -[9.22 µM] | -[10.9 µM] | -[11.4 µM] | .
CCCCOCc1cc(CN2CCN(c3cccc(Cl)c3)CC2)c(O)c2ncccc12 | - | - | - | -[10.9 µM] | . | .
N#CCSc1nnc(COc2cccc3ccccc23)n1-c1ccccc1 | ? | - | - | - | 13µM | ?
Cc1nc2ccccc2c(=O)n1/N=C/c1cn(-c2ccccc2)nc1-c1cccs1 | ? | - | - | - | - | -
C/C(=C\COc1cc(=O)[nH]c2ccccc12)CC[C@@H](O)C(C)(C)O | -[11.4 µM] | . | . | . | - | -
COc1cc(NC(=O)CCc2c(C)nn(-c3ccc(N4CCCCC4)nn3)c2C)cc(OC)c1OC | ? | ? | ? | -[10.9 µM] | . | .
Cc1cccc(OCCCCn2c(C3CC(=O)N(c4ccccc4Cl)C3)nc3ccccc32)c1 (stereo not drawn) | - | 16µM | ? | -[10.9 µM] | . | .
O=C(/C=C\Nc1ccccn1)c1ccc(Cl)cc1 | ? | 12.6µM | 7.94µM | - | - | -
COc1cccc(-c2ccc3c(N)c(C(=O)c4ccc(Br)cc4)sc3n2)c1 | - | 12.6µM | ? | -[10.9 µM] | . | .
SMILES | IkB signaling | p53ts 39C kill | p53ts 32C tox | Peg3 imprint | HEK293 cAMP cs | TSHR agonist
N#Cc1c(NC(=O)c2nc3ncccn3n2)sc2c1CCCCC2 | - | 13µM | 13µM | - | - | -
CCCCCSc1nc2sc3c(c2c(=O)n1-c1ccccc1)CCN(C(C)=O)C3 | ? | 13µM | ? | -[10.9 µM] | . | .
COCCNC(=O)C(c1cccs1)N(Cc1cccs1)C(=O)Cn1nnc2ccccc21 (stereo not drawn) | . | - | - | . | . | .
CC(=O)NC(CC(=O)O)C(=O)NC(CCC(=O)O)C(=O)O (stereo not drawn) | . | - | - | - | . | .
COC(=O)[C@@]1(Cc2ccc(F)cc2)[C@H]2c3cc(C(=O)N(C)C)n(CCO)c3C[C@H]2CN1C(=O)c1ccccc1 | . | - | - | - | - | -
C[C@@H](N1CCOCC1)[C@@](O)(c1ccccc1)c1ccccn1 | -[11.4 µM] | -[9.22 µM] | -[9.22 µM] | -[10.9 µM] | -[11.4 µM] | -[11.4 µM]
CCOC(=O)c1ccc(NC(=O)c2nc(SC(C)C)ncc2Cl)cc1 | ? | - | - | -[10.9 µM] | . | .
O=c1cc(C(F)(F)F)oc2c1ccc1ccccc12 | . | - | - | . | . | .

Source: PubChem
